Unmarked numbers belong to inactive results. Entries that show only a call come without a potency. For part of these data: Potency and affinity values are given separately. The source made the active and inactive calls. Unless noted, how the calls were made is not given here.
What was measured:
[1] = antimalarial activity against Dd2 strain (AID 2302;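 active means growth inhibition above 50% at the single 2 µM test dose, taken to imply half-maximal potency below 2 µM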); settings: P. falciparum Dd2 in RBCs, LDH growth readout, 72 h; at 2 µM; active compounds read high
[2] = biological target: L-lactate dehydrogenase (Plasmodium falciparum (isolate CDC / Honduras)) (UniProt Q27743); assay: PfLDH activity inhibition – cell lysate, 3D7 strain, counter-screen for P. falciparum growth inhibition project (AID 2304); settings: P. falciparum 3D7 crude extract, LDH APAD/NBT absorbance; at 2 µM; active compounds read high
[3] = inhibition of 3D7 malaria parasite growth – strain 3D7 (AID 2306); settings: P. falciparum 3D7 erythrocytic growth, LDH absorbance, 72 h; at 2 µM; active compounds read high
[4] = biological target: Calcium-dependent protein kinase 1 (Plasmodium falciparum (isolate 3D7)) (UniProt P62344); assay: PfCDPK1 kinase inhibitors, biochemical, TCAMS library (AID 1159585; cut-off not given, nearly all actives have IC50 up to about 0.98 µM;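 further: inhibitors leave more ATP so luminescence rises with inhibition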); settings: recombinant PfCDPK1, Kinase-Glo ATP depletion luminescence
[5] = biological target: Plasmodium falciparum protein kinase 6 (PK6, PF3D7_1337100) (UniProt Q8IDW1); assay: PfPK6 kinase inhibitors, biochemical, TCAMS library (AID 1159586); settings: recombinant PfPK6, Kinase-Glo ATP depletion luminescence
[6] = biological target: Protein kinase 7 (PK7), Plasmodium falciparum 3D7 (PF3D7_0213400) (UniProt Q7YTF7); assay: inhibition of Plasmodium PK7 catalytic activity – biochemical, TCAMS antimalarial set, Kinase-Glo luminescence (AID 1159587); settings: recombinant PfPK7, Kinase-Glo ATP depletion luminescence
[7] = biological target: Calcium-dependent protein kinase 4 (Plasmodium falciparum (isolate 3D7)) (UniProt Q8IBS5); assay: PfCDPK4 kinase inhibitors, biochemical, TCAMS library (AID 1159588; cut-off not given, nearly all actives have IC50 up to about 0.91 µM); settings: recombinant PfCDPK4, Kinase-Glo ATP depletion luminescence
Calcium-dependent protein kinase 4 (Plasmodium falciparum (isolate 3D7)), sequence (Q8IBS5 whole entry, looked up): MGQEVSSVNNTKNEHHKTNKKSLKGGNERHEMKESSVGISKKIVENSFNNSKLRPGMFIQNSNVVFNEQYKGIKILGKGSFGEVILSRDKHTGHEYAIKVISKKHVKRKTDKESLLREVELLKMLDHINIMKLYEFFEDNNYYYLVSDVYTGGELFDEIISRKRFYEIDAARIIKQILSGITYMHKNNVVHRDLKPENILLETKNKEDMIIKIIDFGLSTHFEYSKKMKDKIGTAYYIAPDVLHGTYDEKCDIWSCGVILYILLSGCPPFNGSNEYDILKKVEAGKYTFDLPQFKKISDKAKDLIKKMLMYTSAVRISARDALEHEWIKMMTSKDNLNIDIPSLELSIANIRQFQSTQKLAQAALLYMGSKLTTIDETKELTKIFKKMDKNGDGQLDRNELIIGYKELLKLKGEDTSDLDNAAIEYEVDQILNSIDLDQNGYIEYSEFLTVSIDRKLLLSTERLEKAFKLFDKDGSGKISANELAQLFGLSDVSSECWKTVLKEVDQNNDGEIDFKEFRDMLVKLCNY

Calcium-dependent protein kinase 1 (Plasmodium falciparum (isolate 3D7)), sequence (P62344 whole entry, looked up): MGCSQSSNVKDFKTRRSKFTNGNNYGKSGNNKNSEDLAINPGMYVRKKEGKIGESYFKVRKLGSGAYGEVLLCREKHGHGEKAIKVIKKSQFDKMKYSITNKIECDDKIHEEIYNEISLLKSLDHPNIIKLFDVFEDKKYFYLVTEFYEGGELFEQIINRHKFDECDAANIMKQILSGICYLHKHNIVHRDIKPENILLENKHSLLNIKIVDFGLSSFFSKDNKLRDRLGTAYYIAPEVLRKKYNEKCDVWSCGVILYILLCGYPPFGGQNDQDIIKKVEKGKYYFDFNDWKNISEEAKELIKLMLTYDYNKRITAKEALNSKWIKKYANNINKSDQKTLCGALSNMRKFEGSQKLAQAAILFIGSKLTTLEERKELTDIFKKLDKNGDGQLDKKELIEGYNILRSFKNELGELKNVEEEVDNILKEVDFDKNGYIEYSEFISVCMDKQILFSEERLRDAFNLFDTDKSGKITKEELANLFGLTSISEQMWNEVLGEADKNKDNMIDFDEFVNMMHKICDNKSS
L-lactate dehydrogenase (Plasmodium falciparum (isolate CDC / Honduras)), sequence (Q27743 whole entry, looked up): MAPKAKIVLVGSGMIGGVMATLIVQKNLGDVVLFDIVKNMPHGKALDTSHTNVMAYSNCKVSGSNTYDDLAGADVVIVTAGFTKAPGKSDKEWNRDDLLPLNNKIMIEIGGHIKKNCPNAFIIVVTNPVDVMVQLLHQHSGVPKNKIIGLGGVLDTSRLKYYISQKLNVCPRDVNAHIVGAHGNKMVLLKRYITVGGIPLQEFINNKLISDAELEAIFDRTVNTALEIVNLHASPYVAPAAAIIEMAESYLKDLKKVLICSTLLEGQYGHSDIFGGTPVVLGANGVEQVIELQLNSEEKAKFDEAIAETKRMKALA
Plasmodium falciparum protein kinase 6 (PK6, PF3D7_1337100), sequence (Q8IDW1 1-305): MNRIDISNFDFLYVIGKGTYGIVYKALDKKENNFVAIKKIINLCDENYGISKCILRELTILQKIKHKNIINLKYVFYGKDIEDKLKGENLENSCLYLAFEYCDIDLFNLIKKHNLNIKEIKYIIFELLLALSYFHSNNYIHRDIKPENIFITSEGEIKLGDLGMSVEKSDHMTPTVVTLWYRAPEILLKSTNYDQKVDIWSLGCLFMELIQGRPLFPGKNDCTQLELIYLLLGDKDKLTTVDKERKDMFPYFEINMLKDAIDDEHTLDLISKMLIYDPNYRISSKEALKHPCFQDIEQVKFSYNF
Protein kinase 7 (PK7), Plasmodium falciparum 3D7 (PF3D7_0213400), sequence (Q7YTF7 1-343): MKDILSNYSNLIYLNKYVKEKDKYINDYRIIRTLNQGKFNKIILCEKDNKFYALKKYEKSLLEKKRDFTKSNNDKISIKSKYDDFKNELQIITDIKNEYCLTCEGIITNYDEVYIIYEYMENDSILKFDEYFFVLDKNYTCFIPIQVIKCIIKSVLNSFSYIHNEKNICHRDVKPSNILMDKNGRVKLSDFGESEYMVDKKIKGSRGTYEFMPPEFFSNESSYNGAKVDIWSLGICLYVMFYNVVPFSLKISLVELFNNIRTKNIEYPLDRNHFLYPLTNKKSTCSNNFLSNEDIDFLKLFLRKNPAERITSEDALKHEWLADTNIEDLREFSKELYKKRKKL

Compound | growth inhibition [1] | inhibition [2] [%] | growth inhibition [3] | outcome [4] | outcome [5] | outcome [6] | outcome [7]
COc1ccc2c(c1CCNCCCCNCCc1c(OC)ccc3c1CCCC3)CCCC2 | 25% | 7 | 101% (active) | inactive | inactive | inactive | inactive
Cc1[nH]c(C)c(-c2cccc(Oc3ccc(Cl)cc3)c2)c(=O)c1Br | 97% (active) | 4 | 96% (active) | inactive | inactive | inactive | inactive
Nc1nc(N)c2c(Oc3ccc(Cl)c(Cl)c3)cccc2n1 | 22% | -5 | 95% (active) | inactive | inactive | inactive | inactive
Cc1[nH]c(C)c(-c2ccc(Oc3cc(Cl)cc(Cl)c3)cc2)c(=O)c1Cl | 96% (active) | -7 | 96% (active) | inactive | inactive | inactive | inactive
Nc1nc(N)c2c(Oc3cc(Cl)c(Cl)c(Cl)c3)cccc2n1 | 92% (active) | 4 | 101% (active) | inactive | inactive | inactive | inactive
CCCc1ccc(Cc2cnc3nc(N)nc(N)c3c2C)cc1 | -3% | 4 | 98% (active) | inactive | inactive | inactive | inactive
N=C(N)c1ccc2[nH]c(-c3cc4cc(C(=N)N)ccc4o3)cc2c1 | 87% (active) | 5 | 94% (active) | inactive | inactive | inactive | inactive
Cc1nc(N)nc(N)c1-c1cc(Cl)c(Cl)c(Cl)c1 | 0% | 2 | 97% (active) | inactive | inactive | inactive | inactive
CC(C)Cn1ccc2c3c(N)nc(N)nc3ccc21 | 96% (active) | 1 | 96% (active) | inactive | inactive | inactive | inactive
NC(N)=NC(=O)Nc1cc(F)c(Cl)c(Cl)c1 | 101% (active) | 2 | 101% (active) | inactive | inactive | inactive | inactive
COc1ccc2c(OC)cccc2c1CNCCCCCCNCc1c(OC)ccc2c(OC)cccc12 | 28% | -5 | 92% (active) | inactive | inactive | inactive | inactive
Cc1cc2c3c(N)nc(N)nc3ccc2n1C | -2% | -5 | 95% (active) | inactive | inactive | inactive | inactive
CCc1cccc(-c2cc(=N)n(C)c3nc(N)[nH]c(=O)c23)c1 | 28% | 3 | 85% (active) | inactive | inactive | inactive | inactive
Nc1nc(N)c2cc(Cc3ccccc3Cl)cnc2n1 | -2% | 4 | 93% (active) | inactive | inactive | inactive | inactive
Nc1ccncc1C(=O)NCCCCN1CCN(c2nsc3ccccc23)CC1 | 9% | 6 | 101% (active) | inactive | inactive | inactive | inactive
CC1CN=C(c2ccc(NC(=O)Nc3ccc(C4=NCC(C)N4)cc3)cc2)N1 (stereo not drawn) | 67% (active) | 0 | 85% (active) | inactive | inactive | inactive | inactive
CCCOc1cc2c(cc1OCCC)C(C=Cc1ccc(Cl)cc1Cl)=NC(C)C2 (stereo not drawn) | 75% (active) | -5 | 90% (active) | inactive | inactive | inactive | inactive
COc1ccc2c(c1CNCCCCCCNCc1c(OC)ccc3c1CCCC3)CCCC2 | 7% | 6 | 94% (active) | inactive | inactive | inactive | inactive
CCNCCCC(C)Nc1ccnc2cc(Cl)ccc12 (stereo not drawn) | -3% | 0 | 100% (active) | inactive | inactive | inactive | inactive
c1ccc(CN2CCN(CCCCNc3c4ccccc4nc4ccccc34)CC2)cc1 | 101% (active) | -6 | 102% (active) | inactive | inactive | inactive | inactive
Cc1[nH]c(C)c(-c2ccc(Oc3cc(Cl)cc(Cl)c3)cc2)c(=O)c1Br | 97% (active) | -6 | 96% (active) | inactive | inactive | inactive | inactive
COc1ccc(Cc2cnc(N)nc2N)cc1OCCCOc1ccccc1 | 4% | 6 | 91% (active) | inactive | inactive | inactive | inactive
CCCCOc1c(CCNCCCCNCCc2cc(OC)c3ccccc3c2OCCCC)cc(OC)c2ccccc12 | 47% | 7 | 91% (active) | inactive | inactive | inactive | inactive
NC(=NCC1CC1c1ccccc1)c1cccc(C(N)=NCC2CC2c2ccccc2)n1 (stereo not drawn) | -2% | 0 | 95% (active) | inactive | inactive | inactive | inactive
